Among the data in the OligoGym collection are sensor-assay potency score (higher = more potent) values, retold here.
Also: reference of the scale not given here.

One experiment deals with FANCG. The experiment in a line: pooled miR-30 sensor sort-seq; sequence = guide strand. The following applies: shRNA.
In the case of TCTCTGTGGATTTCCCATCTTA, the sensor-assay potency score (higher = more potent) is -0.461.

On to TACAACAGTGCTCTCTGTGGAT, for which the sensor-assay potency score (higher = more potent) was -0.172.

As for ATAGCTTTCTAGGTACAGGGGG, the sensor-assay potency score (higher = more potent) turned out to be 0.363.

TAAATTCACTAATTGCCACTTT had a sensor-assay potency score (higher = more potent) of 0.314.

Turning to TGCTGTGTACACCTGGACCAAC, the sensor-assay potency score (higher = more potent) is -1.61.

With TTGGCCTGTCGAACGAGCCGGT, the sensor-assay potency score (higher = more potent) was -0.452.

For the sequence ATGAAGGCTGCTTAGTGCCTTG, the sensor-assay potency score (higher = more potent) is -0.886.

For TACACCTGGACCAACACAGGCC, the sensor-assay potency score (higher = more potent) is 0.254.

With TAAGTGTCTCGATTACCTGGGC, the sensor-assay potency score (higher = more potent) was -0.142.

On to TACCTCAATGAGAAACTGCGGG, for which the sensor-assay potency score (higher = more potent) was -0.383.

TAGCTTTCTAGGTACAGGGGGA: the sensor-assay potency score (higher = more potent) is -0.426.

Turning to TAGCAGCTCCAGACTCTCCAGC, the sensor-assay potency score (higher = more potent) is -0.96.

AAGTACAACAGTGCTCTCTGTG came in with a sensor-assay potency score (higher = more potent) of 0.113.

TTGGGTAGCAGAGATGATGTGC: the sensor-assay potency score (higher = more potent) is 0.442.

On to TTTTCTGGCATCTTCCCACAGC, for which the sensor-assay potency score (higher = more potent) was -0.807.

Turning to TTGGGCACCCAGTTGAACCCAG, the sensor-assay potency score (higher = more potent) was -0.577.

As for AGTAAGTGTCTCGATTACCTGG, the sensor-assay potency score (higher = more potent) is -1.17.

With TGTGTCTCCAGCACTCTCTCTA, the sensor-assay potency score (higher = more potent) was 0.116.

On to TAGTAATTCTACCTCAATGAGA, for which the sensor-assay potency score (higher = more potent) is -0.931.

Another experiment addresses FANCL. The experiment is described as above. The following applies: shRNA.
Consider TTACCTAATGCAATTCTGCGTG, for which the sensor-assay potency score (higher = more potent) was -0.355.

Regarding TTCTGCAGGATACTTTGCCTTC, the sensor-assay potency score (higher = more potent) was -0.558.

Take TACAATATGGACATTCACCAAA: the sensor-assay potency score (higher = more potent) was -0.784.

Turning to TAATAATCTTGCATTCTTCAGT, the sensor-assay potency score (higher = more potent) is -0.383.

Turning to TAAAACTCTGTCTACTAGTTAG, the sensor-assay potency score (higher = more potent) is -1.39.

Sequence TAATCTTGCATTCTTCAGTTGT returned a sensor-assay potency score (higher = more potent) of 0.333.

In the case of TAGATCAGGAGAGTGCTGCATT, the sensor-assay potency score (higher = more potent) is -0.0519.

In the case of TTAGTGAAGAGACAAACGCAGA, the sensor-assay potency score (higher = more potent) was -1.17.

Regarding TTCTCTGTTGTACTATTCGATG, the sensor-assay potency score (higher = more potent) was -1.72.

In the case of TAAGGTGGAAGTCTCTTCCCTG, the sensor-assay potency score (higher = more potent) was 0.0592.

As for TTATGGAAACATTATTACCTAA, the sensor-assay potency score (higher = more potent) was -1.18.

Sequence TTAGTGATTCTATTGCTGCCAA returned a sensor-assay potency score (higher = more potent) of 0.323.

The target of a further experiment is FASN. The experiment is described as above. The following applies: shRNA.
TCCACGAACTCAAACACCGGGG: the sensor-assay potency score (higher = more potent) is -1.02.

For the sequence TTCATAGGTGACTTCCAGCAGC, the sensor-assay potency score (higher = more potent) is -0.213.

For the sequence TTGTTGACATTGTACTCGGCGG, the sensor-assay potency score (higher = more potent) is -1.03.

In the case of TTGAGCTGAAGCCTGCAGGCAG, the sensor-assay potency score (higher = more potent) is -0.315.

Consider TTGTACTCGGCGGAGGACGTGC, for which the sensor-assay potency score (higher = more potent) is -0.733.

Consider TAGGTGGGGATGCTGAGCCGGG, for which the sensor-assay potency score (higher = more potent) is -1.21.

With TCGAAGAAGAAGGAGAGCCGGT, the sensor-assay potency score (higher = more potent) was found to be 0.123.

AAGAACTCCAGGTTGTCCCTGT had a sensor-assay potency score (higher = more potent) of 0.747.

For the sequence TTGGAGAGCAGCACACACCGGA, the sensor-assay potency score (higher = more potent) was -0.273.
